From PubChem BioAssay come the findings set out here.

Activity calls are given as the source filed them.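 Rule for the calls, unless noted: active = membrane potential signal rise above negative control mean plus 3 SD in both duplicates, also active in the earlier TRPC4 screen; inactive = the rest.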

The target in the first experiment is Short transient receptor potential channel 6 (Mus musculus) (UniProt Q61143). Briefly: TRPC6 opening by TRPC4 activator hits – cell-based, HEK293, membrane potential dye, duplicate, selectivity assay for TRPC4 activator project, confirmation (AID 434950).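 For activation: 0% = buffer only wells and 100% = acetylcholine maximal-effect wells.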 To be noted: HEK293 TRPC6, membrane potential fluorescence, at 10 µM; activation: hits give high values; outcome: activation.
Sequence of Short transient receptor potential channel 6 (Mus musculus) (Q61143 whole entry, looked up): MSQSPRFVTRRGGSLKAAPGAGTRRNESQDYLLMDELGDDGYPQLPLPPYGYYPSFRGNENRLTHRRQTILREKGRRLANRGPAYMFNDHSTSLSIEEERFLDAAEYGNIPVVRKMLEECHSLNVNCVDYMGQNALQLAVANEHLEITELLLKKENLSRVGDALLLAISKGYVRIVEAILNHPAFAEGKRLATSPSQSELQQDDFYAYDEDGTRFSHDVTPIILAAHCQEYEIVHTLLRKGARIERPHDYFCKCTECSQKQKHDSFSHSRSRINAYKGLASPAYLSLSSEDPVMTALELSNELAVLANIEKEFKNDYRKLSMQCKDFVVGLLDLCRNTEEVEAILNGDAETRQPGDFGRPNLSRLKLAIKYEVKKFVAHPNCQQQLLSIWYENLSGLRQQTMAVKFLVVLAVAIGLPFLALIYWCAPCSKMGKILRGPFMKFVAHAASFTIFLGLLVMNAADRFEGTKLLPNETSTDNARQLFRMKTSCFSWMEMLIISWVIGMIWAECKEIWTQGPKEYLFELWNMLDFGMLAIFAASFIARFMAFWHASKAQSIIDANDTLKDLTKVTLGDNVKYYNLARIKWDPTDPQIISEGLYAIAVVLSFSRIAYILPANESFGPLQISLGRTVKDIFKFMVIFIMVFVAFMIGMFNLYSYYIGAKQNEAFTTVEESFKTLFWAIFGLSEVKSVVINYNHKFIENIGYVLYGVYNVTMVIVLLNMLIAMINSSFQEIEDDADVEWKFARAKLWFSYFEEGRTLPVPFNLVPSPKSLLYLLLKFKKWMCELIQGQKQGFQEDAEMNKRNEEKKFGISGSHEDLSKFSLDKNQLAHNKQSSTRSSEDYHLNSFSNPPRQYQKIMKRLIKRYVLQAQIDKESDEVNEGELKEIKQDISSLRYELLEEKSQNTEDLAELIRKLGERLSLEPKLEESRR
Consider `Cc1cc(N2CCCCC2)nc(NCc2ccccc2)n1`, for which the activation is 68.5% (active).

Turning to `COCCNC(=O)/C(C#N)=C/c1cc(C(C)C)c(OC)cc1C`, the call was inactive.

`CCN1CCN(c2ccc(S(=O)(=O)N3CCCCC3)cc2NC(=O)COc2cc(C)ccc2Cl)CC1`: the outcome was inactive.

For the compound `FC(F)(F)COc1nc(N2CCCCC2)nc(N2CCNCC2)n1`, the compound was called inactive.

For `CCSc1nnc([C@H](Cc2c[nH]c3ccccc23)NC(=O)OC(C)(C)C)o1`, the compound was called inactive.

With `COc1ccc(/C=C(\C#N)C(=O)N2CCOCC2)cc1Br`, the call was inactive.

`N#Cc1ccc(OCC(O)CN2CCN(c3ncc(C(F)(F)F)cc3Cl)CC2)cc1` (stereo not given): the outcome was inactive.

For `CCCC1=C(C(=O)OCC)C(c2cc(Cl)cc(OC)c2OCC(=O)OCC)NC(=O)N1` (stereo not given), the compound was classed as inactive.

Regarding `CCCCCc1ccc(OCCCC[n+]2ccccc2)c(CCCCC)c1`, the outcome was inactive.

As for `CC(C)(C)c1ccccc1OCCCCCn1ccnc1`, the result was inactive.

Regarding `CCOC(=O)COc1cc(-n2c(=S)[nH]c3ccccc3c2=O)c(Cl)cc1Cl`, the outcome was inactive.

As to `CCCCc1nc(N2CCOCC2)c(C#N)c2c1CCCC2`, the call was inactive.

As to `CCN1CCN(c2ccc(NC(=O)CCc3c(C)nc4c(-c5ccc(F)cc5)c(C)nn4c3C)cc2)CC1`, the result was inactive.

Take `CCOc1cc(/C=C(\C#N)C(=O)Nc2cccc(C(=O)O)c2)cc(Br)c1OC(=O)c1ccc(OC)cc1`: the call was inactive.

On to `COc1ccc(Cl)c2sc(N(CCN(C)C)C(=O)c3ccc4c(c3)OCCO4)nc12`, for which the result was inactive.

As for `CCCCN1C(=O)C(=O)N(CC(=O)Nc2cc(OCC)c(N3CCOCC3)cc2OCC)C1=O`, the call was inactive.

Regarding `CN(C)CCOc1ccc2ccccc2c1`, the result was inactive.

On to `CCCn1c(NCc2cc(OC)ccc2OC)nc2ccccc21`, for which the outcome was inactive.

`COC(=O)c1ccc(NC(=O)CCN2CCN(Cc3ccccc3)CC2)cc1`: the compound was called inactive.

Consider `Cn1c(=O)c2c(nc(SCCN3CCCCC3)n2Cc2ccccc2)n(C)c1=O`, for which the compound was called inactive.

With `O=C(NCc1ccccc1Cl)/C(=C\c1cccnc1)NC(=O)c1ccccc1`, the result was inactive.

As to `COC(=O)[C@@]12CCCN1[C@H](c1ccc(-c3ccc(OC)cc3)cc1)[C@@H]1C(=O)N(C)C(=O)[C@@H]12`, the call was inactive.

With `COc1ccc(-c2cc(C(F)(F)F)nc(N3CCN(C)CC3)n2)cc1`, the compound was called inactive.

Consider `CCOc1ccc(NS(=O)(=O)c2ccc(NC(=S)NC(=O)CC(C)C)cc2)cc1`, for which the compound was called inactive.

On to `CCCN(CCC)CCCNC(=O)c1cc2c(=O)n(C)c3ccccc3c2n1C`, for which the compound was classed as inactive.

With `COc1ccc(CNCC(O)(c2ccccc2)c2ccccc2)cc1OC`, the compound was classed as inactive.

As for `CCOc1cc2[nH]c(=S)n(C3CC3)c(=O)c2cc1OCC`, the call was inactive.

Take `CCOC(=O)c1c(C(F)(F)C(F)(F)C(F)(F)C(F)(F)F)n[nH]c1C`: the result was inactive.

Take `Cn1c(=O)cc(OCCCC(=O)NCCCN2CCN(Cc3ccccc3)CC2)c2ccccc21`: the outcome was inactive.

Take `CC(=O)C1=C(O)C(=O)N(Cc2ccco2)C1c1ccc2c(c1)OCO2` (stereo not given): the compound was called inactive.

Regarding `CCc1cc2c(SCC(=O)N(C)C3CCS(=O)(=O)C3)ncnc2s1` (stereo not given), the compound was called inactive.

For the compound `OC(CNCC1CCCO1)Cn1c2ccc(Br)cc2c2cc(Br)ccc21` (stereo not given), the compound was classed as inactive.

Consider `CCN1CCN(c2ccc(S(=O)(=O)N3CCCCC3)cc2NC(=O)c2cccc(F)c2)CC1`, for which the compound was called inactive.

For `COC(=O)/C=C1\SC(=NC(=O)c2cccc(Cl)c2)NC1=O`, the compound was called inactive.

Turning to `CCCc1ccc(OCc2ccc(C(=O)N3CCCC3)o2)cc1`, the compound was classed as inactive.

As to `Cc1ccc(-c2csc3ncnc(NCCN4CCOCC4)c23)cc1`, the compound was called inactive.

With `Cn1c(=O)n(CCCO)c(=O)c2c1nc1n2CCCN1Cc1ccccc1`, the result was inactive.

In the case of `O=C(NC1CC1)c1ccc2c(c1)N(Cc1ccc(Cl)cc1)CCS2`, the result was inactive.

As to `O=C(COc1ccccc1-c1ccccc1)NCc1ccco1`, the compound was classed as inactive.

As for `CCOc1ccc2nc(NCCNC(=O)C3CC3)c(C)cc2c1`, the result was inactive.

A further experiment has the same target. In words: positive modulators of mouse TRPC6 channel – HEK293 cells, membrane potential dye, duplicate, selectivity assay for TRPC4 potentiator project, confirmation (AID 434952;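 active = compound raising the membrane signal above positive-control mean plus 3 SD in both repeats, and a primary screen hit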). Conditions: HEK293 TRPC6, membrane potential dye fluorescence, at 10 µM, maximal acetylcholine added after compound; hits give high values.
Consider `Cc1cc(N2CCCCC2)nc(NCc2ccccc2)n1`, for which the outcome was inactive.

For `COCCNC(=O)/C(C#N)=C/c1cc(C(C)C)c(OC)cc1C`, the outcome was inactive.

Turning to `CCN1CCN(c2ccc(S(=O)(=O)N3CCCCC3)cc2NC(=O)COc2cc(C)ccc2Cl)CC1`, the outcome was inactive.

As to `FC(F)(F)COc1nc(N2CCCCC2)nc(N2CCNCC2)n1`, the outcome was inactive.

As to `CCSc1nnc([C@H](Cc2c[nH]c3ccccc23)NC(=O)OC(C)(C)C)o1`, the result was inactive.

Take `COc1ccc(/C=C(\C#N)C(=O)N2CCOCC2)cc1Br`: the result was inactive.

Consider `N#Cc1ccc(OCC(O)CN2CCN(c3ncc(C(F)(F)F)cc3Cl)CC2)cc1` (stereo not given), for which the outcome was inactive.

For `CCCC1=C(C(=O)OCC)C(c2cc(Cl)cc(OC)c2OCC(=O)OCC)NC(=O)N1` (stereo not given), the result was inactive.

On to `CCCCCc1ccc(OCCCC[n+]2ccccc2)c(CCCCC)c1`, for which the outcome was inactive.

As to `CC(C)(C)c1ccccc1OCCCCCn1ccnc1`, the result was inactive.

With `CCOC(=O)COc1cc(-n2c(=S)[nH]c3ccccc3c2=O)c(Cl)cc1Cl`, the result was inactive.

For `CCCCc1nc(N2CCOCC2)c(C#N)c2c1CCCC2`, the result was inactive.

`CCN1CCN(c2ccc(NC(=O)CCc3c(C)nc4c(-c5ccc(F)cc5)c(C)nn4c3C)cc2)CC1`: the result was inactive.

On to `CCOc1cc(/C=C(\C#N)C(=O)Nc2cccc(C(=O)O)c2)cc(Br)c1OC(=O)c1ccc(OC)cc1`, for which the result was inactive.

As to `COc1ccc(Cl)c2sc(N(CCN(C)C)C(=O)c3ccc4c(c3)OCCO4)nc12`, the outcome was inactive.

As for `CCCCN1C(=O)C(=O)N(CC(=O)Nc2cc(OCC)c(N3CCOCC3)cc2OCC)C1=O`, the result was inactive.

Regarding `CN(C)CCOc1ccc2ccccc2c1`, the outcome was inactive.

For `CCCn1c(NCc2cc(OC)ccc2OC)nc2ccccc21`, the outcome was inactive.

As to `COC(=O)c1ccc(NC(=O)CCN2CCN(Cc3ccccc3)CC2)cc1`, the result was inactive.

In the case of `Cn1c(=O)c2c(nc(SCCN3CCCCC3)n2Cc2ccccc2)n(C)c1=O`, the outcome was inactive.

Take `O=C(NCc1ccccc1Cl)/C(=C\c1cccnc1)NC(=O)c1ccccc1`: the result was inactive.

`COC(=O)[C@@]12CCCN1[C@H](c1ccc(-c3ccc(OC)cc3)cc1)[C@@H]1C(=O)N(C)C(=O)[C@@H]12`: the outcome was inactive.

`COc1ccc(-c2cc(C(F)(F)F)nc(N3CCN(C)CC3)n2)cc1`: the result was inactive.

Turning to `CCOc1ccc(NS(=O)(=O)c2ccc(NC(=S)NC(=O)CC(C)C)cc2)cc1`, the outcome was inactive.

With `CCCN(CCC)CCCNC(=O)c1cc2c(=O)n(C)c3ccccc3c2n1C`, the outcome was inactive.

For the compound `COc1ccc(CNCC(O)(c2ccccc2)c2ccccc2)cc1OC`, the outcome was inactive.

Turning to `CCOc1cc2[nH]c(=S)n(C3CC3)c(=O)c2cc1OCC`, the result was inactive.

Regarding `CCOC(=O)c1c(C(F)(F)C(F)(F)C(F)(F)C(F)(F)F)n[nH]c1C`, the result was inactive.

Take `Cn1c(=O)cc(OCCCC(=O)NCCCN2CCN(Cc3ccccc3)CC2)c2ccccc21`: the result was inactive.

Take `CC(=O)C1=C(O)C(=O)N(Cc2ccco2)C1c1ccc2c(c1)OCO2` (stereo not given): the outcome was inactive.

With `CCc1cc2c(SCC(=O)N(C)C3CCS(=O)(=O)C3)ncnc2s1` (stereo not given), the outcome was inactive.

Regarding `OC(CNCC1CCCO1)Cn1c2ccc(Br)cc2c2cc(Br)ccc21` (stereo not given), the outcome was inactive.

`CCN1CCN(c2ccc(S(=O)(=O)N3CCCCC3)cc2NC(=O)c2cccc(F)c2)CC1`: the result was inactive.

In the case of `COC(=O)/C=C1\SC(=NC(=O)c2cccc(Cl)c2)NC1=O`, the outcome was inactive.

On to `CCCc1ccc(OCc2ccc(C(=O)N3CCCC3)o2)cc1`, for which the result was inactive.

As for `Cc1ccc(-c2csc3ncnc(NCCN4CCOCC4)c23)cc1`, the result was inactive.

Consider `Cn1c(=O)n(CCCO)c(=O)c2c1nc1n2CCCN1Cc1ccccc1`, for which the result was inactive.

As to `O=C(NC1CC1)c1ccc2c(c1)N(Cc1ccc(Cl)cc1)CCS2`, the outcome was inactive.

Take `O=C(COc1ccccc1-c1ccccc1)NCc1ccco1`: the outcome was inactive.

For the compound `CCOc1ccc2nc(NCCNC(=O)C3CC3)c(C)cc2c1`, the result was inactive.
